Data from PubChem BioAssay (NCI).
About 83,000 compounds went through this panel and 20% of them were active in at least one assay; those are over-represented in the sample as a whole.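 A percent growth of 40 corresponds to 60% growth inhibition; 0 means no net growth; -100 means all cells died. Active threshold: below 10.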 The source made the active and inactive calls.

System: M14 melanoma
Test: NCI-60 one-dose screen, 48 h (100 = growth as untreated, 0 = no growth, -100 = all killed)
Settings: 10 µM unless noted

Compound | growth
Oc1c(Cl)cc(Cl)c(Cl)c1Cc1c(O)c(Cl)cc(Cl)c1Cl | 16.3% (inactive)
COc1cc(C2CC(c3ccc(C)cc3)=NN2C=O)ccc1OCCN(C)C (stereo not drawn) | 96.8% (inactive)
NS(=O)(=O)c1cc(C2(O)NC(=O)c3ccccc32)ccc1Cl (stereo not drawn) | 104% (inactive)
CCn1cnc(C[C@H](NC(=O)[C@H](CCCCNC(=O)Nc2cc(C(F)(F)F)cc(C(F)(F)F)c2)NC(=O)Nc2cc(C(F)(F)F)cc(C(F)(F)F)c2)C(=O)OC)c1 | -97.4% [100 µM] (active)
CS(=O)(=O)N1CCN(Cc2cc3nc(-c4cccc5[nH]ncc45)nc(N4CCOCC4)c3s2)CC1 (tested in a mixture with another compound) | 25% (inactive)
CN(C)c1ccc(-c2nc3ncc(Br)cc3o2)cc1 | 97.6% (inactive)
COc1ccc(-c2cc(-c3nnc(SCC(=O)Nc4ccc(C(C)=O)cc4)n3-c3ccccc3)c3ccccc3n2)cc1OC | 93.7% (inactive)
Nc1nc(NC2CC2)c2ncn(C3C=CC(CO)C3)c2n1 (stereo not drawn) | 116% (inactive)
C[C@]12CCC(=O)C=C1CC[C@H]1[C@@H]3C[C@@H](O)[C@](O)(C(=O)CO)[C@@]3(C)C[C@H](O)[C@@]12F | 85.6% (inactive)
NS(=O)(=O)c1cc2c(cc1Cl)NC=NS2(=O)=O | 96.4% (inactive)
COc1cnc2c(c1)C(=O)c1c-2n(CCCn2ccnc2)c(=O)c2cc(F)ccc12 | -39.9% (active)
NC(=O)c1cc(Br)cc(Br)c1NS(=O)(=O)c1ccccc1 | 101% (inactive)
CN(C)c1ccc(-n2nc3ccccc3n2)cc1 | 92.2% (inactive)
